The results in this text go back to PubChem BioAssay (NCI).

Common to all, as to assay: NCI-60 one-dose screen, 48 h (100 = growth as untreated, 0 = no growth, -100 = all killed)
Holding throughout (conditions): 10 µM

Assay [1] deals with HCT-15 colon.
Assay [2] deals with HT29 colon.
Assay [3] has as its system SNB-75 CNS.
Assay [4] deals with SNB-19 CNS.
Assay [5] concerns U251 CNS.
Assay [6] has as its system PC-3 prostate.
For assay [7], the system named is SK-MEL-5 melanoma.
Assay [8] has as its system UACC-62 melanoma.
The test system of assay [9] is LOX IMVI melanoma.
In assay [10] the test system is SK-MEL-28 melanoma.
In assay [11] the test system is SK-MEL-2 melanoma.
The test system of assay [12] is EKVX NSCLC.
Assay [13] deals with SN12C renal.
Assay [14] relates to UO-31 renal.
Assay [15] deals with TK-10 renal.
For assay [16], the system named is ACHN renal.
The test system of assay [17] is CAKI-1 renal.
The subject of assay [18] is A498 renal.
Assay [19] has as its system CCRF-CEM leukemia.
For assay [20], the system named is MOLT-4 leukemia.

This is part of a sample that, as a whole, favours compounds with a hit. Of some 83,000 tested, about 20% had one in any assay.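 Cells were grown in 96-well plates and exposed to the test compound at a single concentration for 48 hours; results are reported as percent growth, with values below 10 considered active.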 A number with no mark means an inactive call. The source made the active and inactive calls.

As to `O=C(Cn1nc(-c2ccccc2)ccc1=O)NNC(=S)NC1CCCCC1`, the growth in assay [1] is 97.9%; in assay [2], 127%; in assay [3] it was 96.6%; in assay [4] it was 100%; in [5], 102%; in assay [6], 96.4%. The growth is 100% in assay [7]; 96.2% in assay [8]; 99% in assay [9]; 108% in [10]; 109% in assay [11]; 98.6% in assay [12]. The growth in assay [13] was 101%; in assay [14], 81.2%; in [15], 109%; in assay [16] it was 102%; in assay [17], 98.6%; in [18] it was 121%. The growth in assay [19] was 103%; in [20], 106%.

On to `O=C(Nc1cc(Cl)cc(Cl)c1)Nc1cc(Cl)cc(Cl)c1`, for which the growth in assay [1] is -23.1% (active); in [2], -20.9% (active); in [3], -14.1% (active); in [4], 5.6% (active); in [5] it was -23.2% (active); in assay [6] it was 0.387% (active). Besides, the growth in assay [7] was -100% (active); in assay [8], -66.1% (active); in assay [9], -91.1% (active); in [10] it was -12.1% (active); in assay [11], -48.4% (active); in [12], -12% (active). For the same compound, the growth was -34.3% (active) in assay [13]; -8.17% (active) in assay [14]; 0.158% (active) in assay [15]; -19.4% (active) in assay [16]; -32.4% (active) in assay [17]; -18.3% (active) in assay [18]. The growth in assay [19] was -33.5% (active); in assay [20] it was -36.2% (active).

In the case of `COc1ccc(-c2c(N)c(=O)n(C)c3ccccc23)cc1`, the growth in assay [1] is 49.7%; in assay [2], 59.9%; in [3] it was 75.4%; in [4], 62.1%; in [5], 47.8%; in assay [6], 46.9%. The growth in [7] was 57.7%; in assay [8], 38.1%; in assay [9] it was 45.9%; in assay [10], 86.5%; in assay [11], 77.4%; in assay [12], 52.4%. Besides, the growth in assay [13] is 52.8%; in assay [14], 29.7%; in [15], 118%; in assay [16], 59.4%; in assay [17], 62.1%; in assay [18], 110%. Besides, the growth in assay [19] is 54.6%; in [20] it was 37.3%.

Take `COc1ccc2c(c1)N=C(C(=O)O)/C2=C/c1sc(Nc2ccc(O)cc2)nc1O`: the growth in [1] was 53.9%; in assay [2] it was 95.9%; in assay [3], 67.2%; in assay [4], 70.1%; in [5], 67.7%; in assay [6], 76%. Moreover, the growth was 83% in assay [7]; 42.9% in [8]; 49.2% in [9]; 80.5% in [10]; 81.6% in assay [11]; 75.1% in assay [12]. Moreover, the growth was 80.9% in [13]; 49.4% in assay [14]; 99.2% in assay [15]; 82.2% in assay [16]; 92.1% in assay [17]; 98.2% in assay [18]. Besides, the figures for the growth in assay [19] and in [20] were 44.3% and 43%, respectively.

As to `O=C(NO)c1ccc(CNC(=O)[C@H]2Cc3c([nH]c4ccccc34)[C@H](c3ccccc3)N2)cc1`, the growth was 72.4% in assay [1]; 20.2% in [2]; 52.3% in assay [3]; 39.4% in assay [4]; 13.4% in assay [5]; 33.3% in assay [6]. Also, the growth in [7] is 8.18% (active); in assay [8], -24.5% (active); in assay [9] it was 19.6%; in [10], 6.06% (active); in assay [11] it was 9.61% (active); in [12] it was 44.8%. Further, the growth is 46.7% in assay [13]; 46.3% in assay [14]; 30.9% in [15]; 70.8% in assay [16]; 78.3% in assay [17]; 23.2% in [18]. Also, the growth in assay [19] is 22.2%; in [20] it was 12.7%.

In the case of `Cc1noc2c(Cc3ccccc3)nn(CC(=O)N/N=C/c3ccc(F)cc3)c(=O)c12`, the growth in [1] was 94.1%; in [2] it was 94.8%; in [3], 9.02% (active); in assay [4], 32.4%; in assay [5], 42.8%; in assay [6] it was 65.6%. The growth was 76% in [7]; 94% in [8]; 36.3% in [9]; 90.4% in assay [10]; 73.7% in assay [11]; 70.8% in assay [12]. Besides, the growth in assay [13] is 25.6%; in assay [14], 5.87% (active); in assay [15], 59.2%; in [16], 9.34% (active); in assay [17], 33.2%; in [18], -20% (active). The values for the growth in assay [19] and in assay [20] were 100% and 106%, respectively.

In the case of `COc1ccc2cc([C@H](C)C(=O)NCc3ccccc3)ccc2c1`, the growth in assay [1] is 29.1%; in assay [2], 5.25% (active); in assay [3], 6.97% (active); in assay [4], 31.7%; in assay [5], 25%; in assay [6], 49.5%. Besides, the growth in [7] was 18.7%; in [8] it was 22.1%; in assay [9] it was 43%; in assay [10], 64.4%; in assay [11], 31%; in [12], 42.5%. For the same compound, the growth in assay [13] was 33.5%; in [14], 46.3%; in assay [15] it was 65.7%; in [16], 54.9%; in [17] it was 34.7%; in [18] it was 63.1%. The figures for the growth in assay [19] and in assay [20] were 31% and 47%, respectively.

As to `CC(C)(C)c1ccc(NCc2cn(-c3ccc(C(=O)O)cc3)nc2-c2ccc(C#N)cc2)cc1`, the growth in assay [1] was -54.6% (active); in assay [2] it was 3.73% (active); in [3], 59.1%; in assay [4], 24.6%; in assay [5], 22.8%; in assay [6], 20.6%. Besides, the growth in assay [7] was 7.94% (active); in assay [8], 8.63% (active); in assay [9], 23.5%; in [10] it was 28.1%; in [11] it was 53.1%; in [12], -36.7% (active). For the same compound, the growth is 16.1% in [13]; 35.7% in assay [14]; 86.3% in assay [15]; 27% in assay [16]; 34.4% in assay [17]; 58.2% in assay [18]. The figures for the growth in [19] and in assay [20] were 16.3% and 8.13% (active), respectively.
